Bioassay records as filed in PubChem.
D2 antagonist – D2 dopamine receptor (human) antagonism. P14416. HEK293 TREx D2 cells, calcium flux, dopamine EC80. inhibition, % at 10 µM. 340,000 compounds, 2% hits. AID 485344; in the data active means inhibition above about 30%; inactive means below that, where a call was filed
Target sequence (P14416 whole entry, looked up): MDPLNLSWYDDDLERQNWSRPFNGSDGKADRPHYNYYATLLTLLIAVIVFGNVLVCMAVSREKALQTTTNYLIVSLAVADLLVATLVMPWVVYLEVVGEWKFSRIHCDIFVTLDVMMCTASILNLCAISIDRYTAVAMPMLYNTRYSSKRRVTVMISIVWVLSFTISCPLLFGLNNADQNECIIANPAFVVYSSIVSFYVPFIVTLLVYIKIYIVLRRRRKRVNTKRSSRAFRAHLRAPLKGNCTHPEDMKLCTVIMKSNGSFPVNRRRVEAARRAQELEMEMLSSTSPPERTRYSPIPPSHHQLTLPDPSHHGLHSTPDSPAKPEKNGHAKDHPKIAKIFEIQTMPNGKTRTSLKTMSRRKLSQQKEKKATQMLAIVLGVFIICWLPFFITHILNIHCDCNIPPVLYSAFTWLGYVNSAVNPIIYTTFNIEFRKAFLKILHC
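Compounds are added to dye-loaded, induced HEK293 T-REx cells coupled to calcium release via D2; after a 3 min kinetic read an EC80 dopamine stimulus is given and fluorescence is recorded for 3 more min.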
D2 PAM-1 – positively modulates the human D2 dopamine receptor allosterically; P14416; HEK293 T-REx D2, calcium flux, EC20 dopamine potentiation; potentiation, % at 10 µM; 340,000 compounds, 0.34% hits;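 active means potentiation over 3 SD above the plate norm, cut at about 30% in these data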
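Primary screen. Calcium kinetics in induced HEK293 T-REx D2 cells: compound pre-addition 180 s, EC20 dopamine, 180 s more.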
D2 PAM-2 – potentiates the human D2 dopamine receptor allosterically; P14416; DiscoveRx D2 beta-arrestin cells, luminescence, 90 min; 100% = 57 uM dopamine signal; potentiation, % (no concentration beside the values); 360,000 compounds, 0.23% hits; AID 624464; in the data active means potentiation above about 50%
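PathHunter beta-arrestin assay in DiscoveRx D2 cells. Compounds were added with an EC20 of dopamine (50 nM final) for 90 min at 37 deg C. Luminescence was read 1 h after detection reagent, with 57 uM dopamine as the EC100 control.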
D2 ag-1 – agonists of human D2 dopamine receptor (beta-arrestin); P14416; DiscoveRx PathHunter D2 beta-arrestin, luminescence, 90 min; 100% = 57 uM dopamine signal; activation, % (no concentration beside the values); 360,000 compounds, 0.084% hits; in the data active means activation above about 40%
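DiscoveRx PathHunter D2 beta-arrestin cells (2,100/well) attached overnight, then compound-stimulated 90 min at 37 C in HBSS/10 mM HEPES/0.1% Tween-20 buffer; beta-galactosidase complementation read by luminescence after 1 h at ambient temperature. Dopamine 57 uM final (EC100) as control.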
D2 ag-2 – activates the human D2 dopamine receptor. HEK293 T-REx D2 cells, calcium flux agonist mode. P14416. 340,000 compounds, 0.53% hits. activation, % at 2 µM;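 active means activation over 3 SD above normal in the single-dose calcium agonist read, cut at about 30% in these data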
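Tetracycline-induced HEK293 Trex cells with D2 receptor force-coupled to calcium signaling, plated overnight at 30 C and loaded with no-wash calcium dye. Calcium flux read kinetically for 180 s after compound addition; responses flag agonists.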
Hits are given with their value; n = inactive; x = no result shown. This is a sample that favours compounds with a hit; in the whole collection about 2.4% have one here.

SMILES	D2 antagonist	D2 PAM-1	D2 PAM-2	D2 ag-1	D2 ag-2
CN(Cc1ccccc1)CC(O)COc1ccc(CNCCCOc2cccnc2)cc1 (stereo unspecified)	n	n	n	n	n
Cc1ccc(CN2CCN(/N=C/c3cccn3C)CC2)c(C)c1	51	n	n	n	n
Cc1cc(C)c(/C=C(\C#N)C(N)=S)c(C)c1	84	n	n	n	n
C#CCn1c(C2CC(=O)N(c3ccc(OC)cc3)C2)nc2ccccc21 (stereo unspecified)	x	x	x	x	n
CCc1ccc(OCC(=O)N(Cc2ccco2)Cc2ccccc2Cl)cc1	x	n	x	x	n
CCOC(=O)C1CCN(C(=O)c2ccc3c(c2)N=C(CC)c2cc(C)ccc2S3)CC1	x	n	x	x	n
CCOc1ccc(C(=O)NCCc2csc(-c3ccc(C(F)(F)F)cc3)n2)cc1OCC	x	n	x	x	n
O=C(CNS(=O)(=O)c1ccccc1)OCC(=O)c1ccc(F)cc1	n	36	n	n	n
COc1cc(-c2nnc3sc(C4CCCCC4)nn23)cc(OC)c1OC	n	68.9	n	n	n
COc1cc(C2CC(=O)Nc3cc4c(cc32)OCCO4)cc(OC)c1O (stereo unspecified)	x	n	x	x	n
CCCCN(C)S(=O)(=O)c1cc(-c2cc(C)no2)ccc1C	x	n	x	x	n
O=C(CCCN=C1NS(=O)(=O)c2ccccc21)Nc1ccc(Cl)cc1	n	n	n	n	n
CCOC(=O)N1CCN(CC(O)COc2ccccc2C(C)C)CC1 (stereo unspecified)	n	n	n	n	n
CCOC(=O)C1CCN(C/C=C/c2ccccc2[N+](=O)[O-])CC1	48	n	n	n	n
CCOC(=O)C1CCCN(c2oc(-c3ccc(F)cc3)nc2C#N)C1 (stereo unspecified)	35	n	n	n	n
CC(C)c1nnc(NC(=O)CS(=O)(=O)Cc2ccccc2)s1	55	n	n	n	n
CC(=O)N1CCc2c(sc3c2c(=O)n(Cc2ccccc2)c(=O)n3Cc2ccccc2Cl)C1	x	n	x	x	n
O=C(Nc1nnc(S(=O)(=O)N2CCOCC2)s1)c1ccccc1F	n	n	n	n	n
CC1=C(C(=O)Nc2ccccc2C)C(c2ccccn2)n2nc(SCc3ccccc3F)nc2N1 (stereo unspecified)	x	n	x	x	n
c1ccc2nc(N3CCN(Cc4ccc5c(c4)OCO5)CC3)cnc2c1	n	n	n	n	n
Cc1nc2ccc(Cl)cc2nc(C)/c1=N\O	n	n	83	n	n
O=S(=O)(c1ccccc1)c1nnn2c1nc(NCc1ccccc1)c1sccc12	x	n	x	x	x
O=C(NCCN1CCOCC1)c1cccc(NS(=O)(=O)c2ccc(Br)cc2)c1	33	n	n	n	n
COc1ccccc1CNC(=O)CCCNC(=O)c1ccc(Cl)cc1	n	30	n	n	n
CSc1ccccc1NC(=O)c1cnc2scc(C)n2c1=O	n	36	n	n	n
SMILES	D2 antagonist	D2 PAM-1	D2 PAM-2	D2 ag-1	D2 ag-2
COc1cc(=O)[nH]c(SC(C)C(=O)Nc2ccc3ccccc3c2)n1 (stereo unspecified)	x	37.1	n	n	x
O=C(NCc1ccccc1)c1n[nH]nc1-c1ccccc1O	30.8	n	n	n	n
N#Cc1c(NCCO)nc(NCc2ccccc2)c2c1CCN(Cc1ccccc1)C2	n	n	n	n	n
CCc1ccccc1OCCCCN1CCCCC1	89	n	n	n	n
Cc1ccc(S(=O)(=O)N2CCc3cc(C(=O)Nc4c(F)cccc4F)ccc32)cc1	x	n	x	x	n
CCN(CC)CCNC(=O)c1cc2c(=O)n(C)c3ccccc3c2n1C	37.0	n	n	n	n
N/C(Cc1ccc(Cl)cc1Cl)=N\OC(=O)c1cccs1	n	n	119	n	n
C=CCNCCOc1ccccc1-c1ccccc1	87	n	n	n	n
O=C(c1ccc2c(c1)N(Cc1ccc(Cl)cc1)C(=O)c1ccccc1S2=O)N1CCC(Cc2ccccc2)CC1 (stereo unspecified)	x	n	x	x	x
COC(=O)c1ccc(NC(=O)NCCn2nnc3cc(S(=O)(=O)N(C)C)ccc32)cc1	x	n	x	x	n
O=C(N1CCCCC1)N1CCN(S(=O)(=O)c2ccccc2)CC1	n	70	n	n	n
CC(C)n1nnnc1SCC(=O)N1N=C(c2cccs2)CC1c1cccs1 (stereo unspecified)	39	n	n	n	n
NS(=O)(=O)c1ccc(CCNC(=O)c2nc(SCc3ccccc3F)ncc2Cl)cc1	x	n	x	x	n
COc1cccc(NC(=O)/C=C/c2ccc(S(=O)(=O)N3CCOCC3)cc2)c1	47	n	n	n	n
COc1cc(-c2nnc(-c3cc(OC)c(OC)c(OC)c3)o2)cc(OC)c1OC	n	n	n	n	x
CCCCNC(=O)c1cc2c(C)cc(C)cc2[nH]1	34	n	n	n	n
CCN(CC)S(=O)(=O)c1ccc2c(c1)c(=O)c(C(=O)NCc1ccccc1Cl)cn2C	x	n	x	x	n
COCc1ccc(CN2CCC(C(=O)Nc3cccc(-c4cscn4)c3)CC2)o1	32	n	n	n	n
O=C(OCc1nnc(-c2ccccc2)o1)c1cc(S(=O)(=O)N2CCOCC2)c(Cl)cc1Cl	38	n	n	n	n
CCn1c(SCC(=O)N/N=C/c2ccc(C)o2)nnc1-c1ccccc1	57	n	n	n	n
CCCNC(=O)C(CC)NC(=O)c1ccc(C#N)cc1 (stereo unspecified)	n	n	n	n	n
O=C(NCc1cccnc1)c1ccc(-c2ccccc2[N+](=O)[O-])o1	85	n	n	n	n
COc1ccc(NC(=O)c2nn(C)c3c2CS(=O)(=O)c2ccccc2-3)cc1Cl	x	n	x	x	n
COCCCn1c(N)c(-c2nc3ccccc3n2C)c2nc3ccccc3nc21	n	n	n	n	39
COCCNC(=S)NC1CC2CCC(C1)N2Cc1ccccc1 (stereo unspecified)	n	n	n	n	n
SMILES	D2 antagonist	D2 PAM-1	D2 PAM-2	D2 ag-1	D2 ag-2
COc1ccc(C2(c3ccc(OC)cc3)NC(=O)N(CC(=O)NCC(C)c3ccccc3)C2=O)cc1 (stereo unspecified)	67.8	n	n	n	n
CS(=O)(=O)c1nc(S(=O)(=O)c2ccc(Cl)cc2)c(NCc2ccccn2)s1	n	30	n	n	n
COc1ccc2c(c1)c1nc3ccccc3nc1n2CCCN1C(=O)c2ccccc2C1=O	n	n	n	n	n
CS(=O)(=O)c1ccc(NCC2CCCO2)c([N+](=O)[O-])c1 (stereo unspecified)	n	125	n	n	n
Cc1ccc(-c2nnc(SCC(=O)N/N=C/c3c(C)nn(-c4ccccc4)c3C)n2-c2ccc(C)cc2)cc1	n	n	n	n	n
CSCCC(NS(=O)(=O)c1ccc2c(c1)oc(=O)n2C)C(=O)N1CCN(c2cc(Cl)ccc2C)CC1 (stereo unspecified)	x	n	x	x	n
CCC(CC)C(=O)Nc1nnc(S(=O)(=O)N2CCCCCC2)s1	32	n	n	n	n
O=C(CSC1=NCCN1)Nc1ccccc1[N+](=O)[O-]	n	n	n	n	n
CC1Sc2ccc(S(=O)(=O)N3CCC(C(=O)Nc4cccc(Cl)c4)CC3)cc2NC1=O (stereo unspecified)	69	n	n	n	n
COc1ccc(-c2cc(C(F)(F)F)nc(SCC(=O)N3CCCCC3)n2)cc1OC	x	n	x	x	n
O=C(c1ccc2c3c(cccc13)CC2)C1CCCN(C(=O)c2cc[n+]([O-])cc2)C1 (stereo unspecified)	n	n	n	n	n
COc1ccc(NC(=O)COC(C)=O)cc1Cl	n	n	n	n	n
CCCc1nnc(SCC(=O)N2CCCC2)n1Cc1ccco1	n	n	n	n	39.9
